Measured values taken from PubChem BioAssay AID1645860 (Buhrlage Lab, Dana-Farber Cancer Institute and Novartis …, 2021).
About 2,500 (5.3%) of roughly 47,000 compounds were called active. What follows is part of a selection rich in actives, with near analogues and random picks from the rest. A number with no mark means an inactive call. No stated cut-off is given here; in the data, active means inhibition above about 30%; inactive means the rest.

molecular target: Ubiquitin carboxyl-terminal hydrolase 30 (Homo sapiens) (UniProt Q70CQ3); assay: blocks human USP30 ubiquitin-rhodamine cleavage (AID 1645860); conditions: purified USP30, Ub-rhodamine cleavage fluorescence; at 25 µM; stronger effect = higher value
Sequence (Q70CQ3 whole entry, looked up): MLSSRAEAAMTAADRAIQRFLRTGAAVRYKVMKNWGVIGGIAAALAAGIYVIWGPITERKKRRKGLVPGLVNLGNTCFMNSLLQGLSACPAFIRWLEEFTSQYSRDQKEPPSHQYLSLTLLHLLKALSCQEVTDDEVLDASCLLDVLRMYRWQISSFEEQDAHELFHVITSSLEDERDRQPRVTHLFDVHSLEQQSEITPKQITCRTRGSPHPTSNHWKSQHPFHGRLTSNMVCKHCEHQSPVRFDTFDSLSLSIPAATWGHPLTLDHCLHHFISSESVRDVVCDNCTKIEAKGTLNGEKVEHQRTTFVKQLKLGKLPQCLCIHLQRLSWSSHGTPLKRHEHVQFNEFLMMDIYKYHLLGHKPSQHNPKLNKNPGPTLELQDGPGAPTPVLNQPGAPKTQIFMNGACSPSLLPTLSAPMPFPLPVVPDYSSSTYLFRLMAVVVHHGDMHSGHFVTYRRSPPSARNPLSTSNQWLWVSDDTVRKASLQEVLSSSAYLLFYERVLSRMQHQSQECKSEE

Row | Compound | inhibition
1 | CCc1ccc(NC(=O)N2CCC3(CC2)COc2ccccc2S(=O)(=O)N(C)C3)cc1 | -0.131%
2 | CC(O)CNc1ncnc2c1oc1nc(C(C)C)c3c(c12)CCC3 (configuration not stated) | 38.1% (active)
3 | CC(=O)N1CCn2c(nnc2C2CCCN2)C1 (configuration not stated) | 12.2%
4 | COc1cccc(O[C@@H]2C[C@@H](NC(=O)C3CCOCC3)[C@H](O)[C@H]2O)c1 | 7.84%
5 | C=C1C(=O)O[C@H]2C=C(C)C=C[C@@]3(C)CC[C@@]1(O)[C@H]23 | 7.94%
6 | CC(NC(=O)c1ccc(S(=O)(=O)Nc2ccccc2)cc1)c1ccc(S(N)(=O)=O)cc1 (configuration not stated) | 11.3%
7 | O=C(CCCOc1ccc(F)cc1F)N1CCC(c2[nH]nc3nccnc23)CC1 | -12.7%
8 | O=C(c1ccccc1)N1CCC(c2nc3c(nnn3Cc3c(Cl)cccc3Cl)c(=O)[nH]2)CC1 | -14.3%
9 | Cc1cc(C)n(-c2ccc(C(=O)Nc3ccccc3C(C)C)nn2)n1 | 34.9% (active)
10 | Cc1nc2cccnc2nc1C | -39.7%
11 | CC(C)c1nc2oc3c(N4CCN(CCO)CC4)ncnc3c2c2c1CCC2 | 18.4%
12 | O=C(Nc1ccc(Cl)cc1)C1C2C=CC3(O2)C1C(=O)N(CCc1ccccc1Cl)C3C(=O)NC1CCCCC1 (configuration not stated) | 29.8%
13 | CSc1nc2c(c(Nc3ccc(C(C)=O)cc3)n1)CCC2 | 80.5% (active)
14 | CSc1cccc(NC(=O)CCn2c(=O)c3cccn3c3ccccc32)c1 | 32.6% (active)
15 | O=C(C1CCOCC1)N1CCc2nc3ccccc3n2C(Cc2ccccc2)C1 (configuration not stated) | 8.3%
16 | Cc1nc(-c2cccc(S(=O)(=O)Nc3ccccc3C)c2)no1 | -3.5%
17 | O=C(NCc1ccc2c(c1)OCO2)C1=CCN(Cc2ccccc2)CC1 | -38.4%
18 | C=C(NC(=O)C(=C)NC(=O)c1csc(C2=N[C@@H]3c4csc(n4)[C@H]4NC(=O)c5csc(n5)[C@H]([C@](C)(O)[C@@H](C)O)NC(=O)C5CSC(=N5)/C(=C/C)NC(=O)C([C@@H](C)O)NC(=O)c5csc(n5)[C@]3(CC2)NC(=O)[C@H](C)NC(=O)C(=C)NC(=O)[C@H](C)NC(=O)C([C@@H](C)CC)NC2C=Cc3c(C(C)O)cc(nc3[C@H]2O)C(=O)OC4C)n1)C(N)=O (some centres not stated) | -88.3%
19 | COc1cc(NC(=O)c2noc3c2CCc2sccc2-3)cc(OC)c1 | 8.21%
20 | Cc1ccc(NC(=O)CCOc2ccccc2)cc1S(=O)(=O)Nc1ccccc1Cl | 30.4% (active)
21 | CC(C)Cc1cc(C(=O)N2CCOC(c3nccnc3N)C2)n(C)n1 (configuration not stated) | 10.1%
22 | CN1[C@@H](CCC(=O)N2CCc3ccccc32)CNC(=O)[C@@H]2[C@H]1CCN2Cc1ncc[nH]1 | -9.99%
23 | Cc1ccc(CC(=O)N2CCN(C(=O)c3cc(-c4ccccn4)n[nH]3)CC2)cc1 | 4.03%

Row | Compound | inhibition
24 | Cn1nc(C(=O)Nc2ccc(F)cc2)c(=O)c2ccccc21 | -0.148%
25 | CCc1noc(-c2c(C)cc(C)n2CC(=O)NCc2cccc(F)c2)n1 | 19.8%
26 | COc1ccc(C2c3c(oc4ccccc4c3=O)C(=O)N2c2cc(C)on2)cc1 (configuration not stated) | 23.7%
27 | COc1ccc(Cc2noc(C3(c4ccc(Cl)cc4)CCOCC3)n2)cc1 | -0.175%
28 | Cc1cc(NC(=O)COC(=O)c2cccc(C)c2O)ccc1Br | 6.49%
29 | Cc1ccc(NC(=O)CCC(=O)N(c2ccccc2)c2ccccc2)cc1Cl | 17.2%
30 | CCN(CC)c1ccc(C2C3=C(CC(C)(C)CC3=O)Nc3ccccc3N2C(=O)Cc2ccccc2)cc1 (configuration not stated) | -64.2%
31 | Clc1cc2nc(N3CCN(c4ccccn4)CC3)c3nncn3c2cc1Cl | 36.4% (active)
32 | Fc1ccccc1CNc1nnc(-c2nnc(C3CC3)o2)c2ccccc12 | 23.3%
33 | COc1ccc(C(CNC(=O)c2oc3ccccc3c2C)N2CCOCC2)cc1 (configuration not stated) | 0.732%
34 | Cc1cc(C2CN(C(=O)c3cn4c(C)cccc4n3)CCO2)nc(C)n1 (configuration not stated) | 2.35%
35 | CC(C)Cc1cc(-c2nn3c(-c4ccccc4Cl)nnc3s2)n[nH]1 | 40.6% (active)
36 | CC(CCc1ccccc1)NC(=O)c1cc2cc(Oc3ccccc3)ccc2[nH]1 (configuration not stated) | 8.29%
37 | COc1cc2[nH]c(=O)n(Cc3ccc(C(=O)N4CCN(c5ccccn5)CC4)cc3)c(=O)c2cc1OC | 9.66%
38 | Cc1nc(C2CCN(C(=O)C(C)(C)C)CC2)cc(N2CC3(CCOCC3)OC2=O)n1 | 6.69%
39 | COc1ccc2ccccc2c1S(=O)N1CCN(c2ccccc2F)CC1 (configuration not stated) | 1.36%
40 | C=C1CC[C@@H]2[C@@]3(C)CCC(=O)C(C)(C)[C@@H]3CC[C@@]2(C)[C@]12Cc1c(c(C)c(C)oc1=O)O2 | 30.3% (active)
41 | COc1ccc(N2CCN(Cc3cc(=O)oc4cc(O)ccc34)CC2)cc1 | 8.3%
42 | Cc1ccc(CNC(=O)CCCn2c(=O)c3sccc3n(CC(=O)OCc3ccccc3)c2=O)cc1 | 70.7% (active)
43 | Cc1nc2ccccc2c(=O)n1CC(=O)N1CCCc2ccccc21 | 17.4%
44 | CC(C)(C)c1ccc(-c2nnc3n2-c2ccccc2SC3)cc1 | 56.7% (active)
45 | Cc1cccc(S(=O)(=O)NCCc2cn(C)c3ncccc23)c1 | -9.95%
46 | O=S(=O)(Nc1ccccc1Cc1ccccc1)c1ccccc1F | 16.2%

Row | Compound | inhibition
47 | COc1ccc(NC(=O)c2sc(N3CCOCC3)nc2-c2ccccc2)c(OC)c1 | 48.1% (active)
48 | COc1cccc(-c2cc3c(=O)n(Cc4nc(-c5ccccc5C)no4)ccn3n2)c1 | -2.78%
49 | CSc1cccc(NC(=O)CCc2ccc3nc[nH]c3c2)c1 | -0.451%
50 | c1cc(CNCc2ccc3c(c2)OCO3)ccn1 | 0.888%
51 | O=C(c1ccccc1Cl)N1CCc2c([nH]c3ccccc23)C1c1ccc2c(c1)OCO2 (configuration not stated) | -14.6%
52 | O=C(C1CCCCC1)N1CCC(c2nc3c(nnn3Cc3cccc(F)c3)c(=O)[nH]2)CC1 | 19.3%
53 | CC(C)C(=O)Nc1nc2ccc(CCC(=O)Nc3ccc(F)cc3)cc2s1 | 26.5%
54 | COc1cccc(OCC(=O)N2CC(=O)Nc3ccccc32)c1 | -14.6%
55 | CC(=O)Nc1ccc(S(=O)(=O)NCc2ccc(C(=O)NCc3ccc(C)cc3)cc2)cc1 | -1.25%
56 | O=c1c(S(=O)(=O)c2cc(F)cc(F)c2)c[nH]c2ccc(F)cc12 | -13.9%
57 | Cn1cc(CCNC(=O)Nc2cc(F)ccc2F)c2cccnc21 | -16.4%
58 | CCOc1ccccc1NC(=O)Nc1cc(-c2nc3ccccc3o2)ccc1OC | 58.5% (active)
59 | Cn1ncc2c1CCCN(C(=O)Cc1ccccc1F)C2 | 10.7%
60 | CCN1C(=O)c2c(C(=O)NC3CC3)ncn2CC1(C)C(=O)NC1CCCC1 (configuration not stated) | 9.61%
61 | Cc1noc(C)c1CSc1ccccc1C(=O)N(C)Cc1ccc2c(c1)OCO2 | 25.1%
62 | Cc1c(C(=O)O)[nH]c2ccccc12 | -68.1%
63 | CCc1cnc(N2CC[C@@H]3CN(CCC(C)C)S(=O)(=O)[C@@H]3CC2)nc1 | 27.9%
64 | CC(C)(C)c1ccc(Oc2ccc(NC(=O)c3ccc4c(c3)CCO4)cn2)cc1 | 34.9% (active)
65 | O=C(Cn1c(-c2nc(-c3ccc(F)cc3)no2)cccc1=O)N1CCCC1 | 11.4%
66 | COc1cccc(Nc2nc(N3CCCCC3)nc3c2cnn3C)c1 | -24.2%
67 | CN1C(=O)C(C)(C)COc2ccc(NS(=O)(=O)c3ccccc3Cl)cc21 | 0.732%
68 | NC(=Nc1cccnc1)c1ccc2ccccc2n1 | 4.02%
69 | COc1ccc(NC(=O)C(C)c2c(C)n[nH]c2C)cc1 (configuration not stated) | 23.5%

Row | Compound | inhibition
70 | O=C(Nc1ccccc1F)NC1CCCN(c2cc(-c3ccncc3)[nH]n2)C1 (configuration not stated) | 34.3% (active)
71 | O=c1[nH]c2c(-c3ccccn3)nsc2c(=O)n1Cc1cccnc1 | 2.65%
72 | COC(=O)COc1cccc2c(=O)n(CC(=O)N3CCc4ccccc43)ccc12 | 37% (active)
73 | Cc1nnc(NCc2ccc(Cl)cc2)[nH]c1=O | 26%
74 | CSc1ncnc2c1sc1nc(-c3ccccc3)c3c(c12)CC(C)(C)OC3 | 9.17%
75 | COCCCNC(=O)[C@H](Cc1ccccc1)NC(=O)N1CCn2c1nc1ccccc12 | 1.89%
76 | Cc1ccc2c(c1)C(c1ccccc1)N(C(=O)c1ccc(S(=O)(=O)N3CCOCC3)cc1)CC(=O)N2 (configuration not stated) | 32.4% (active)
77 | CN1C(=O)c2ccccc2C(C(=O)N2CCc3ccccc3C2)C1c1cccs1 (configuration not stated) | 25%
78 | Cc1ccc(-c2nc(C(=O)N3CCN(c4ccccn4)CC3)cs2)n1C | -26.2%
79 | CSc1ccccc1NC(=O)c1ccc(N2CCCC2)nn1 | 77.3% (active)
80 | Cc1cc(F)ccc1NC(=O)c1cc(C2CC2)n2nccc2n1 | -33.1%
81 | CCN1CCN(C(=O)c2cnn(-c3cc(-c4nc(C5CC5)no4)ccn3)c2C)CC1 | 1.81%
82 | COc1ccc2ncc(S(=O)(=O)c3ccccc3)c(Nc3ccc(F)cc3)c2c1 | 38.4% (active)
83 | Cc1ccc(Cn2cc(-c3noc(-c4ccc[nH]4)n3)nn2)cc1 | 65% (active)
84 | CC(C)N1CCN(C(=O)c2n[nH]c3c2CCCC3)CC1 | -5.42%
85 | O=C(C1CCCCC1)N1CCCC(c2ccnc3ncnn23)C1 (configuration not stated) | 21.7%
86 | COc1cccc(CNC(=O)C2(C)Oc3cccnc3N(C)C2=O)c1 (configuration not stated) | -5.25%
87 | O=C(Cn1cccc(-c2nc(-c3ccccc3)no2)c1=O)Nc1ccccc1F | -12.8%
88 | COc1cn(CC(=O)Nc2cccc(C)c2)c(CSc2ccc(C)cc2)cc1=O | -0.0406%
89 | C[C@]12C(=O)N(c3cccc(C(=O)NCCN4CCOCC4)c3)C(=O)N1CCc1c2[nH]c2ccccc12 | 12.9%
90 | O=C(Nc1ccc(N2CCN(c3ccccc3)C2=O)nc1)c1ccc2c(c1)OCO2 | -9.55%
91 | O=C(O)C[C@@H]1CCN(C(=O)C2CCCCC2)C[C@@H]1CC1=NCCc2ccccc21 | -65%
92 | Cc1cccc(CN2CCN(CC(=O)NCCN3CCOCC3)C2=O)c1 | -2.8%
